Results as given in PubChem BioAssay AID504329 (Southern Research Specialized Biocontainment Screening …, 2011).
The campaign covered roughly 340,000 compounds. About 1,000 (0.29%) were called active. Cut-off read from the data, not from the text of the source: inconclusive = inhibition above about 27% without an active follow-up result; inactive = below that. A selection follows. Measured potencies and affinities stand elsewhere.

Test: NS1A inhibition, H1N1 influenza, cell based functional assay (AID 504329)
Settings: percent inhibition, at 12.5 µM, stronger effect = higher value

| Compound | inhibition |
| --- | --- |
| COc1ccc(NC(=O)CN2CCN(CC(=O)Nc3ccccc3Cl)CC2)cc1Cl | 3.53% (inactive) |
| COc1cccc(CC(CC(=O)O)C(=O)Nc2cc(C)ccc2C)c1 (configuration not stated) | 2.74% (inactive) |
| CN1C(=O)/C(=C2\SC(=S)N(NC(=O)c3cccnc3)C2=O)c2ccccc21 | 6.82% (inactive) |
| O=C(CNC(=O)c1ccco1)N/N=C/c1c[nH]c2ccccc12 | -1% (inactive) |
| Cc1c(NC(C)C)c(=O)n(-c2ccccc2)n1C | -3.1% (inactive) |
| Cc1c(NS(=O)(=O)c2ccc(Br)cc2)c(=O)n(-c2ccccc2)n1C | -8.19% (inactive) |
| Cc1c(NN=C(C#N)C#N)c(=O)n(-c2ccccc2)n1C | -11.5% (inactive) |
| Cc1c(NP(=O)(c2ccc(Br)cc2)c2ccc(Br)cc2)c(=O)n(-c2ccccc2)n1C | -4.88% (inactive) |
| CCS(=O)(=O)Nc1c(C)n(C)n(-c2ccccc2)c1=O | -2.8% (inactive) |
| C=CCSC(=S)Nc1c(C)n(C)n(-c2ccccc2)c1=O | -2.87% (inactive) |
| COC(=O)C(=NNc1c(C)n(C)n(-c2ccccc2)c1=O)C(=O)OC | -4.26% (inactive) |
| Cc1c(C=C2C(=O)NC(=O)NC2=O)c(=O)n(-c2ccccc2)n1C | -5.56% (inactive) |
| CCN(C(=O)COC(=O)CNS(=O)(=O)c1ccc2ccccc2c1)C1CCCCC1 | -3.12% (inactive) |
| CCn1c(=O)[nH]c(=O)c2c(N)c(C(=O)c3ccccc3OC)sc21 | 14.2% (inactive) |
| CCC(CC)CN1CCC(CN2C(=O)C(=O)NC[C@@H]2[C@@H](C)CC)CC1 | -5.8% (inactive) |
| CC(=O)c1cccc(NC(=O)C2CCN(C(=O)c3cccs3)CC2)c1 | -11.1% (inactive) |
| Cc1ccc(SCC(=O)OCC(=O)Nc2ccc3[nH]c(=O)[nH]c3c2)cc1C | -0.9% (inactive) |
| COc1ccccc1NC(=O)/C(=C\c1cccs1)NC(=O)c1ccco1 | 2.01% (inactive) |
| COc1ccc2c(COC(=O)CC3Sc4ccccc4NC3=O)cc(=O)oc2c1 (configuration not stated) | -3.14% (inactive) |
| Cc1c(NC(=O)CN2C(=O)C(=O)N(Cc3ccccc3)C2=O)c(=O)n(-c2ccccc2)n1C | -4.35% (inactive) |
| Cc1c(NC(=O)NCc2ccccc2)c(=O)n(-c2ccccc2)n1C | 0.65% (inactive) |
| COc1ccc(/C=N/NC(=O)c2ccco2)cc1OCc1ccccc1 | 0.58% (inactive) |
| COc1ccc(/C=N/NC(=O)c2cc(C)oc2C)cc1OCc1ccccc1 | 9.7% (inactive) |
| CC(C)CCNC(=O)NC(=O)COc1ncnc2sccc12 | -13.5% (inactive) |
| O=C(CSc1nncs1)Nc1cc(S(=O)(=O)N2CCOCC2)ccc1N1CCCC1 | -2.14% (inactive) |

| Compound | inhibition |
| --- | --- |
| O=C(COc1ccccc1[N+](=O)[O-])N1CCN(C(=O)c2ccco2)CC1 | 8.66% (inactive) |
| CCOc1ccc2c(c1)C(=NNC(=O)c1ccccn1)c1cc(OCC)ccc1-2 | 7.92% (inactive) |
| COc1ccc2c(c1)C(=NNC(=O)c1ccccn1)c1cc(OC)ccc1-2 | -2.18% (inactive) |
| C/C(CC(=O)NC1CCCCCC1)=N\NC(=O)c1cnccn1 | 2.22% (inactive) |
| C/C(=N\NC(=O)C1CC1)c1cccnc1 | -3.09% (inactive) |
| CC(=O)c1nccs1 | -23% (inactive) |
| C/C(=N/NC(=O)c1cnccn1)c1ccncc1 | 2.49% (inactive) |
| S=C(NC1CCCC1)N1CCN(c2ccccn2)CC1 | -9.04% (inactive) |
| C/C(=N\NC(=S)NC1CCCCC1)c1ccccc1 | 11.5% (inactive) |
| CCNC(=S)N1CCN(c2ccccn2)CC1 | -6.5% (inactive) |
| C/C(=N\NC(=S)NC1CCCCC1)c1cccs1 | 7.94% (inactive) |
| COc1cc(SC)ccc1C(=O)Nc1ccc2c(c1)CCN2S(C)(=O)=O | 0.73% (inactive) |
| CC(=O)Nc1cc(C(=O)OCC(=O)c2ccc(C)cc2)ccc1C | 2.61% (inactive) |
| CCOc1ccc(-c2nc(S(=O)(=O)c3ccccc3)c(N3CCOCC3)o2)cc1 | 6.87% (inactive) |
| CNC(=O)c1c(NC(=O)C2=COCCO2)sc2c1CCC(C)C2 (configuration not stated) | -0.48% (inactive) |
| COc1ccc(CCN(Cc2ccccn2)C(=S)Nc2ccccc2F)cc1OC | 2.66% (inactive) |
| Cc1cccc(N2CCN(C(=O)CCn3c(=O)[nH]c4ccsc4c3=O)CC2C)c1 (configuration not stated) | 14.2% (inactive) |
| CC(C)[C@H](NC(=O)OCc1ccccc1)C(=O)OCC(=O)Nc1ccc(N2CCOCC2)cc1 | -2.26% (inactive) |
| O=C(CSc1nnc(-c2ccccn2)o1)Nc1ccccc1 | -0.31% (inactive) |
| O=C(CSc1ncccn1)Nc1ccccc1 | -12.3% (inactive) |
| O=C(CSc1ccc(C(F)(F)F)cn1)Nc1ccccc1 | -2.05% (inactive) |
| O=C(CSc1ccccn1)Nc1ccc(NC(=O)CSc2ccccn2)cc1 | 3.94% (inactive) |
| O=C(N/N=C/C1CC2CCC1C2)c1ccc2c(c1)OCO2 (configuration not stated) | 4.78% (inactive) |
| Cc1ccccc1C(=O)c1cccn1CC(=O)NCCCc1ccccc1 | -0.87% (inactive) |
| CCOC(=O)c1c(C)[nH]c(C(=O)OCc2ccc(F)cc2)c1C | -5.78% (inactive) |

| Compound | inhibition |
| --- | --- |
| CCOc1ccc(C2NC(=O)NC(C)=C2C(=O)OCc2ccccc2)cc1 (configuration not stated) | -2.43% (inactive) |
| CCOC(=O)C1=C(c2ccccc2)NC(=O)NC1c1ccc(OC)c(OC)c1 (configuration not stated) | -15.2% (inactive) |
| CCOC(=O)C1=C(c2ccccc2)NC(=O)NC1c1ccc(OCC#N)c(OC)c1 (configuration not stated) | 1.47% (inactive) |
| CCOC(=O)C1=C(COc2ccccc2)NC(=O)NC1c1ccc(Cl)cc1 (configuration not stated) | 3.45% (inactive) |
| CCOC(=O)[C@@H]1[C@H]2COc3cc(OC)ccc3[C@@H]2N2C(=O)N(c3cccc(C)c3)C(=O)[C@]12C | 2.49% (inactive) |
| COc1ccc(C2=CC(c3ccc(OC)c(OC)c3)c3c(c4ccccc4oc3=O)O2)cc1OC (configuration not stated) | 26.9% (inactive) |
| Cc1ccc(NC2(C(N)=O)CCCC2)cc1 | -3.06% (inactive) |
| CCC1=C(C)C(N2CCOCC2)=NP(N2CCOCC2)(N2CCOCC2)=N1 | 3.31% (inactive) |
| CCC(Sc1nc(C)cc(=O)[nH]1)C(=O)Nc1sc2c(c1C#N)CCCC2 (configuration not stated) | -5.51% (inactive) |
| CCCCCCNc1c([N+](=O)[O-])cc(C)cc1[N+](=O)[O-] | 28.9% (inactive) |
| Cc1cc(C(=O)NC2CCCCCCC2)ccc1[N+](=O)[O-] | -15.4% (inactive) |
| N#Cc1cc(NC2CCCC2)c([N+](=O)[O-])cc1C#N | 12.5% (inactive) |
| Cc1cc([N+](=O)[O-])c(NCCCCCCO)c([N+](=O)[O-])c1 | 11% (inactive) |
| CCCn1c2ccccc2c2cnn(CC(=O)NCCCOC)c(=O)c21 | 0.78% (inactive) |
| CCN(CC(=O)Nc1c(F)cccc1F)C(=O)CNC(=O)c1ccco1 | -4.3% (inactive) |
| CN1c2ccccc2N(C)C1(C)c1ccccc1 | 14.4% (inactive) |
| CN1c2cccc3cccc(c23)N(C)C1(C)C | 20.9% (inactive) |
| CC(C(c1ccc2c(c1)OCO2)c1c(N)n(C)c(=O)n(C)c1=O)[N+](=O)[O-] (configuration not stated) | -16.4% (inactive) |
| COc1ccc(NC(=O)CSc2nnc3ccc(-c4cccnc4)nn23)cc1OC | -19.3% (inactive) |
| COC(=O)c1ccc(C(=O)NC(=S)Nc2ccc3nc(SC)sc3c2)cc1 | -0.55% (inactive) |
| NS(=O)(=O)c1cccc(NC(=O)COC(=O)COc2ccc3ccccc3c2)c1 | -0.29% (inactive) |
| O=C(N/N=C/c1cccs1)c1ccc2c(c1)OCO2 | 8.44% (inactive) |
| CN(C)c1ccc2c(c1)OC(N)=C(C#N)C2c1cccc(F)c1 (configuration not stated) | -65.2% (inactive) |
| CC(=O)c1ccc(N=Nc2ccc(N(C)C)cc2)cc1 | 13% (inactive) |
| CN(C)c1ccc(N=Nc2ccc(C(=O)O)cc2)cc1 | -2.64% (inactive) |

| Compound | inhibition |
| --- | --- |
| Nc1n[nH]c(N)c1N=Nc1cccc(F)c1 | 1.03% (inactive) |
| Cc1c(Cl)c(C(F)(F)F)nn1CC(=O)NN | 3.69% (inactive) |
| O=C(NCc1ccccn1)/C(=C/c1ccco1)NC(=O)c1ccccc1 | 1.38% (inactive) |
| CCOC(=O)N1CCN(C(=O)c2sc3nc(-c4ccc(F)cc4)cn3c2C)CC1 | -1.44% (inactive) |
| O=C(Cc1ccccc1)Nn1c(-c2ccccc2F)nc2ccccc2c1=O | -1.28% (inactive) |
| CC1(O)CC2CC1C(C(=O)O)C2C(=O)O (configuration not stated) | -2.28% (inactive) |
| CCn1cc([N+](=O)[O-])c(C(=O)N2CCCc3ccccc32)n1 | 4.06% (inactive) |
| COc1ccc(F)cc1S(=O)(=O)n1cnc2ccccc21 | 2.94% (inactive) |
| CCOc1ccc(OCCCC(=O)O)cc1 | -12.4% (inactive) |
| CN1CCN(c2ccc(NC(=O)c3ccc(-c4ccc(Cl)cc4)o3)cc2)CC1 | 6.66% (inactive) |
| COC(=O)c1ccc(N2CCN(C)CC2)c(NC(=O)c2ccc(-c3ccc(Cl)cc3)o2)c1 | -4.26% (inactive) |
| N#C/C(=C\c1ccc(OCc2ccccc2)cc1)C(N)=O | 4.02% (inactive) |
| CCn1c(=O)n(CC)c2cc(N3CCCC3)c(NC(=O)c3cc(Cl)ccc3OC)cc21 | 12.7% (inactive) |
| CN1CCN(/N=C/c2ccc(-c3ccccc3)cc2)CC1 | 10.8% (inactive) |
| CN1CCN(/N=C/c2cccc(Cl)c2Cl)CC1 | 3.86% (inactive) |
| Cc1ccc(C)c(OCCSc2nnc(C)c(=O)[nH]2)c1 | -14.8% (inactive) |
| Cc1ccc(S(=O)(=O)N2CCCC(C(=O)N3CCC4(CC3)OCCO4)C2)cc1 (configuration not stated) | 2.04% (inactive) |
| COc1ccc(S(=O)(=O)N(CCC(=O)O)Cc2ccccc2)cc1 | -3.39% (inactive) |
| O=C(N/N=C/c1cc2c(cc1Br)OCO2)c1cccnc1 | 3.42% (inactive) |
| O=C(N/N=C/c1cc(Br)c(Br)o1)c1cccnc1 | 4.32% (inactive) |
| COc1cc(/C=N/NC(=O)c2cccnc2)cc(Br)c1O | 3.86% (inactive) |
| O=C(N/N=C/c1cc(Br)c(O)c(Br)c1)c1cccnc1 | -2.33% (inactive) |
